BCR signal inh – inhibitors of chronic active B-cell receptor signaling; ABC-DLBCL IkBa-CBG/CBR reporter, luminescence ratio, 4 h; 340,000 tested, 0.05% active; Potency, µM (highest dose often 46.1 µM), actives largely listed as inhibitors; AID 493014; active = well fitted inhibition curve with a large enough effect in the signal ratio, with a control signal flat, not every such curve was filed as active; inconclusive = small, poorly fitted or top-dose-only effect, or effect the other way, or a change in a side signal; the % refers to the signal ratio
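Concentration-response series (up to 46 uM) were applied to TMD8 dual-reporter cells for 4 h at 37C with doxycycline. Green/red ratio, after filter-overlap correction, defined %Activity; red signal alone was normalised to basal cells and zero luminescence.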
Integrin act MD – activators of alpha7 integrin expression for muscular dystrophy. alpha7betagal myoblasts, beta-gal FDG fluorescence, 48 h. Potency, µM (titrated, usually from 38.3 µM), usual class: activators. 350,000 tested, 0.064% active. AID 624291; note: nearly all actives have a fitted effect of over 60% in size
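Alpha7betagal+/- myoblasts (passage 13) were plated 16-24 hr, then exposed to compounds (1:260 dilution of DMSO stock) for 48 hours at 37C. After MPER lysis, β-galactosidase reporter activity was read as FDG fluorescence (ex 480/em 540) after 30 minutes.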
Gal4-VP16 FLuc – counter-screen for ROR gamma inhibitors: Gal4-VP16 reporter; 310,000 tested, 3.5% active; AID 2546; Drosophila S2 Gal4-VP16 UAS-luciferase, luminescence, 20 h; Potency, µM (series often up to 53.6 µM), hits mostly inhibitors;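 note: Gal4-VP16 expression switched on by copper sulfate through the metallothionein promoter; nearly all actives have a fitted effect of over 50% in size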
RORg inh – inhibitors of mouse ROR gamma transcriptional activity | P51450 | 310,000 tested, 5.4% active | Drosophila S2 Gal4-RORgamma UAS-luciferase reporter, 20 h | Potency, µM (doses to about 53.6 µM), actives largely listed as inhibitors; note: nearly all actives have a fitted effect of over 60% in size
Target sequence (P51450 whole entry, looked up, the tested form may be a part): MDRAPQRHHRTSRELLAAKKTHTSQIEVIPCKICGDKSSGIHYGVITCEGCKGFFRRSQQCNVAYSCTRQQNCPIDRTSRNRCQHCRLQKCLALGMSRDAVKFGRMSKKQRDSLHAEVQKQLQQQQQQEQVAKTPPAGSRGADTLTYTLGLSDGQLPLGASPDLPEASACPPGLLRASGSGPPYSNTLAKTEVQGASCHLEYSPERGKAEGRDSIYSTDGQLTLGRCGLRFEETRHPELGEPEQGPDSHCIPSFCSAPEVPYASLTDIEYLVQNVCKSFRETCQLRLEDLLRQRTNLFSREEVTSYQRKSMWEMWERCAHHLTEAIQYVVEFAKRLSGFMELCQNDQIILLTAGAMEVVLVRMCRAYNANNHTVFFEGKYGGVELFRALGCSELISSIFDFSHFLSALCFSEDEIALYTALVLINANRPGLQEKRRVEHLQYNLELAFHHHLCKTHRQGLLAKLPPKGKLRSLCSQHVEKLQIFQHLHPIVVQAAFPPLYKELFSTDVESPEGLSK
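Stable Schneider cell line, Gal4 DNA-binding domain fused to ROR gamma, UAS-luciferase. Cmpd 1 hr RT → CuSO4 700 uM final → 20 hr RT → luciferase reagent 10 min → luminescence.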
Mito fusion act – blocks mitochondrial division or promotes mitochondrial fusion; S. cerevisiae fusion-defective mutant growth rescue, CellTiterGlo 48 h; Potency, µM (highest dose often 46.1 µM), usual class: activators; 320,000 tested, 0.23% active; note: nearly all actives have a fitted effect of over 45% in size
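Read-out: ATP-based luminescence (CellTiterGlo, 10 min ambient) reporting growth of fusion-defective ts yeast after 48 hours at 37C on glycerol/ethanol YPEG medium in the presence of compound.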
uPA surface inh – cell surface uPA generation inhibition; cell surface uPA generation assay, qHTS; Potency, µM (doses to about 38.3 µM), usual class: inhibitors; 330,000 tested, 0.31% active; AID 540303; active = well fitted inhibition curve with a large enough effect; inconclusive = small, poorly fitted or top-dose-only effect; inactive = no such curve, though single readings can be large or run the other way; tested in mouse RAW 264.7 cells; note: nearly all actives have a fitted effect of over 55% in size
A number is an active result; n = inactive; u = inconclusive; x = no result shown; ! = a repeat was not active; [ ] = remark or other dose. In the library only some 5.5% were active in any assay of this set; here they are far more common. Unless noted, calls come from the whole dose curve; as a rule, active = well fitted curve in the direction sought with a large enough effect; inconclusive = small, poorly fitted or top-dose-only effect, or another doubt; inactive = no such curve, though single readings can be large; an effect the other way counts as inactive or inconclusive.

SMILES	BCR signal inh	Integrin act MD	Gal4-VP16 FLuc	RORg inh	Mito fusion act	uPA surface inh
CCn1ccnc1CN1CCCC(C(=O)c2ccc(SC)cc2)C1 (stereo not given)	n	n	6.3µM	1.6µM	n	n
Cc1nccc2c1[nH]c1ccc(Br)cc12	u	n	x	x	n	u
Cc1cccc(CN2CCCC(C(=O)c3ccc4c(c3)OCO4)C2)n1 (stereo not given)	n	n	13µM	3.2µM	n	n
O=C(NC(=S)Nc1ccccn1)c1ccc(-c2ccccc2)cc1	u	n	4µM	3.2µM	n	n
CCn1c(O)c(/C=N/NC(=O)c2ccccc2)c(=O)[nH]c1=S	u	n	u	7.1µM	n	n
O=C(c1ccc2c(Cl)c3c(nc2c1)CCCC3)N1CCC(N2CCCCC2)CC1	u	n	n	n	n	10µM
O=c1[nH]c(=S)n(Cc2ccc(F)cc2)c(O)c1/C=N/N1CCCCC1	n	u	u	11µM	n	n
c1ccc2c(c1)CCCC2	x	x	n	n	x	x
Cn1c(=O)oc2cc(S(=O)(=O)Nc3ccccc3O)ccc21	n	n	n	n	n	u
c1cc[n+]2c(c1)-c1cccc[n+]1CC2	x	x	n	n	x	x
CCOC(=O)c1c(-n2c(C)cc(C=C3C(=O)NC(=S)NC3=O)c2C)sc2c1CCCC2	n	n	u	13µM	n	u
CC(=O)N1CCN(c2ccc(OCC3CO[C@@](Cn4ccnc4)(c4ccc(Cl)cc4Cl)O3)cc2)CC1 (stereo not given in full)	x	x	u	n	x	x
COc1cc(OC)c2c(-c3cccc(-c4ccc(N(C)C)cc4)c3)cc(=O)oc2c1	u	n	n	n	x	1µM
COc1cccc(C(=O)C2CCCN(Cc3ccon3)C2)c1 (stereo not given)	n	n	n	n	n	n
N#CC(Cl)(Cl)Cl	x	x	n	n	x	x
Cc1cc(C)n(-c2ccc(NN=C(C#N)C#N)cc2)n1	u	n	10µM	u	n	u
Cc1cc(C(C)(C)CC(C)(C)C)ccc1OCCOCC[N+](C)(C)Cc1ccccc1	u	x	18µM	u	n	u
N#CC(C#N)=NNc1ccc(-n2ccc(C(F)(F)F)n2)cc1	u	u	3.5µM	5µM	n	n
Cc1nc2ccccc2c2oc(C(=O)N3CCN(C4CCCCC4)CC3)cc12	n	n	n	n	n	u
O=[N+]([O-])c1cccc(O)c1	n	x	n	n	n	n
Cc1ccc(S(=O)(=O)Nc2cccc3c2O[C@H](CN(C)C(=O)Nc2cccc4ccccc24)[C@H](C)CN([C@H](C)CO)C3=O)cc1	u	n	x	x	x	u
CC(C)(C)OC(=O)N1CC(O)CC1C(=O)OCC(=O)c1ccc(-c2ccccc2)cc1 (stereo not given)	n	n	n	n	n	n
CC(C(=O)c1ccc(Cl)cc1Cl)n1cncn1 (stereo not given)	n	n	n	n	n	n
COc1ccc(C(=O)C2CCCN(Cc3ccccn3)C2)c(OC)c1 (stereo not given)	n	n	n	10µM	n	n
COc1c(C)cc(C(=O)C2CCCN(Cc3cccc(C)n3)C2)cc1C (stereo not given)	n	n	13µM	2.2µM	n	n
SMILES	BCR signal inh	Integrin act MD	Gal4-VP16 FLuc	RORg inh	Mito fusion act	uPA surface inh
C=CC[C@]1(O)CC[C@H]2[C@@H]3CCC4=CC(=O)CCC4=C3C=C[C@@]21C	x	x	n	n	x	x
C=CCc1c(C)nc(C)nc1N/N=C/c1ccc(N(C)C)cc1	u	n	u	4.5µM	n	n
NC(=S)c1cn(C2OC(CO)C(O)C2O)c2ncnc(N)c12 (stereo not given)	u	u	2.5µM	7.1µM	n	n
O=Cc1ccc(Cl)cc1Cl	x	x	n	n	x	x
COc1cc2c(c3oc4cccc(O)c4c(=O)c13)C1C=CO[C@@H]1O2 (stereo not given in full)	x	x	10µM	13µM	x	x
C[C@@H]1O[C@@H](O[C@H]2CC[C@@H](O[C@H]3[C@H](O)C[C@H](c4ccc5c(c4O)C(=O)C4=C(C5=O)[C@@]5(O)C(=O)C[C@](C)(O[C@H]6CC[C@H](O[C@H]7C=CC(=O)[C@H](C)O7)[C@H](C)O6)C[C@@]5(O)C=C4)O[C@@H]3C)O[C@H]2C)C=CC1=O	x	x	n	0.5µM	x	x
C=C(C)[C@@H]1CC=C(CN2CCN(Cc3ccccc3)CC2)CC1	n	n	n	n	n	n
CC(C)CNC(=O)C(=O)N/N=C/c1cccs1	u	n	n	n	n	x
NNC(N)=S	x	x	n	14µM	x	x
CC1(C)CN=C(Nc2nc3ccccc3s2)S1	n	n	u	8.9µM	n	n
Cc1nc(-c2nc(-c3c(C(=O)NNC(=O)c4ccc(Cl)cc4)noc3C)cs2)cs1	n	n	u	10µM	n	n
C[C@]12O[C@H](C[C@]1(O)CO)n1c3ccccc3c3c4c(c5c6ccccc6n2c5c31)CNC4=O	x	x	5.6µM	u	x	x
CC(=O)C1=NOC(CNc2ncc(C(F)(F)F)cc2Cl)C1 (stereo not given)	n	n	n	u	n	n
O=c1[nH]c(O)c(C=Nc2ccc(Cl)cc2Cl)c(=O)[nH]1	u	n	n	n	n	n
CC(C)c1cccc(O)c(=O)c1	n	n	2.8µM!	2µM	n	u
c1ccc(NNc2ccccc2)cc1	x	x	n	n	x	x
Cc1cccc(CN2CCCC(C(=O)c3cccc(OC(C)C)c3)C2)n1 (stereo not given)	n	n	16µM	2.2µM	n	n
O=c1c2ccccc2[nH]c(=S)n1-c1ccc2c(c1)OCO2	n	n	10µM	2.8µM	n	n
O=C(O)c1ccccc1Sc1c([N+](=O)[O-])cc(C(F)(F)F)cc1[N+](=O)[O-]	u	n	u	u	n	n
O=C(N/N=C/c1c(O)n(Cc2ccccc2)c(=O)[nH]c1=O)c1ccccc1O	u	n	u	11µM	n	n
CC(=O)NNc1ccccc1	x	x	n	n	x	x
O=C(COc1ccccc1-c1ccccc1)N/N=C/c1ccccn1	u	n	u	u	n	u
Cc1ccccc1C1=NCC(=O)N(CC(=O)NCc2ccco2)c2sc3c(c21)CCCC3	u	n	13µM	u	n	n
COC(=O)[C@]1(C)CC[C@@]2(C)CC[C@@]3(C)C4=CCc5c(cc(O)c(O)c5C)[C@]4(C)CC[C@@]3(C)C2C1 (stereo not given in full)	x	x	16µM	u	x	x
CC1(C)CN=C(NCc2ccccc2)S1	x	n	x	x	x	n
SMILES	BCR signal inh	Integrin act MD	Gal4-VP16 FLuc	RORg inh	Mito fusion act	uPA surface inh
O=C(O)C1C2CCC(O2)C1C(=O)Nc1cccc(Br)c1 (stereo not given)	n	n	n	n	n	11µM
CC1=CC2/C=C(\C)CCC(O)C(O)/C=C/C(=O)C23C(=O)NC(CC(C)C)C3C1C (stereo not given)	u	n	7.1µM	5µM	n	1µM
COc1ccc(/C=N/NC(=O)c2ccoc2C)cc1COc1c(C)cccc1C	u	n	u	11µM	n	n
C=C(C)Cn1c(-c2cccc([N+](=O)[O-])c2)n[nH]c1=S	n	n	n[10 µM]	7.1µM	n	n
CCCCC/C=C\C/C=C\C/C=C\C/C=C\CCCC(=O)NCCCl	x	x	n	n	x	x
COc1ccc2c(c1)[nH]c1c(C)nccc12	u	x	u	8.9µM!	n	u
Cc1c(OCC(F)(F)F)ccnc1CS(=O)c1nc2ccccc2[nH]1 (stereo not given)	u	x	u	11µM!	u	n
COc1ccc(C(=O)C2CCCN(Cc3cnc(C)s3)C2)c(OC)c1 (stereo not given)	n	n	n	n	n	n

Screening data: PubChem, National Center for Advancing Translational Sciences (NCATS)
